Data as given in PubChem BioAssay (EPA / NIEHS).
Results filed as inconclusive are left out. The source made the active and inactive calls. How the source made its calls, unless noted: active means hit-call score of the fitted dose curve at least 0.9, where 1 is the maximum; inconclusive means response in the unintended direction; inactive means score below 0.9.

Assay: IUF_NPC5_oligodendrocyte_differentiation_120hr: Leibniz Research Institute for Environmental Medicine (IUF) 120-hour Oligodendrocyte Differentiation Assay (NPC5) (AID 2284304);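 further: primary human fetal neural progenitor spheres plated to migrate and differentiate; share of O4-positive cells among Hoechst nuclei found by CNN image analysis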
Conditions: not given
In short: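 Human primary NPC neurospheres migrating and differentiating on laminin for 120 h under continuous compound exposure (serial dilution, solvent control). Endpoint: percent O4+ oligodendrocytes among Hoechst nuclei, detected by CNN image analysis, with DMSO as negative control.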

SMILES	AC50	outcome
CCC[CH2][Sn]([Cl])([CH2]CCC)[CH2]CCC	0.12 µM (active)	
OCCOCCO		inactive
CC(C)(C)C(O)(CCc1ccc(Cl)cc1)Cn1cncn1 (configuration not stated)		inactive
CNC(=O)Oc1cccc2c1OC(C)(C)C2		inactive
CC(C)COC(=O)c1ccccc1C(=O)OCC(C)C		inactive
COP(=S)(OC)SCN1C(=O)c2ccccc2C1=O		inactive

Assay: IUF_NPC4_neurite_area_120hr: Leibniz Research Institute for Environmental Medicine (IUF) 120-hour Neuronal Morphology Assay for Neurite Area (NPC4) (AID 2284305)
Conditions: not given
In short: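 Human fetal neural progenitor spheres (0.3 mm) plated on poly-D-lysine/laminin in N2 differentiation medium, exposed 120 h (7 concentrations, DMSO ≤0.1%, half-medium refresh day 3). Fixed, TUBB3 immunostained; mean neurite area per neuron by Omnisphero skeletonization.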

SMILES	AC50	outcome
CCC[CH2][Sn]([Cl])([CH2]CCC)[CH2]CCC	0.312 µM (active)	
CC(C)(C)C(O)(CCc1ccc(Cl)cc1)Cn1cncn1 (configuration not stated)		inactive
[O-][Cl+]O		inactive
CCCCOC(=O)c1ccccc1C(=O)OCc1ccccc1		inactive
CNC(=O)Oc1cccc2c1OC(C)(C)C2		inactive
COC(=O)Nc1nc2ccccc2[nH]1		inactive
CC(C)COC(=O)c1ccccc1C(=O)OCC(C)C		inactive
O=P(OCCCl)(OCCCl)OCCCl		inactive
COP(=S)(OC)SCN1C(=O)c2ccccc2C1=O		inactive

Assay: IUF_NPC2-5_cytotoxicity_72hr: Cytotoxicity Assessment at 72 hours in the Leibniz Research Institute for Environmental Medicine (IUF) Neural Progenitor Cell Migration and Differentiation Assay for Cytotoxicity (NPC2-5) (AID 2284306);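 further: LDH release into supernatant measured by resorufin fluorescence marking membrane damage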
Conditions: not given
In short: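 Human fetal primary neural progenitor spheres (0.3 mm) plated on poly-D-lysine/laminin in N2 differentiation medium, exposed from day 0 at 37C. LDH-dependent resazurin-to-resorufin fluorescence in supernatant at 72 h; 7 concentrations, DMSO at most 0.1%.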

SMILES	AC50	outcome
CCC[CH2][Sn]([Cl])([CH2]CCC)[CH2]CCC	0.31 µM (active)	
OCCOCCO		inactive
CC(C)(C)C(O)(CCc1ccc(Cl)cc1)Cn1cncn1 (configuration not stated)		inactive
[O-][Cl+]O		inactive
CCCCOC(=O)c1ccccc1C(=O)OCc1ccccc1		inactive
CNC(=O)Oc1cccc2c1OC(C)(C)C2		inactive
COC(=O)Nc1nc2ccccc2[nH]1		inactive
CC(C)COC(=O)c1ccccc1C(=O)OCC(C)C		inactive
O=P(OCCCl)(OCCCl)OCCCl		inactive
COP(=S)(OC)SCN1C(=O)c2ccccc2C1=O		inactive

Assay: IUF_NPC2-5_cytotoxicity_120hr: Cytotoxicity Assessment at 120 hours in the Leibniz Research Institute for Environmental Medicine (IUF) Neural Progenitor Cell Migration and Differentiation Assay (NPC2-5) (AID 2284307);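 on AC50: LDH released into supernatant as membrane damage marker via resorufin fluorescence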
Conditions: not given
In short: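 Fluorescence (RFU) from LDH-driven resazurin reduction in medium supernatants measured loss of membrane integrity after 120 h of compound exposure of differentiating primary human neural progenitor spheres on an extracellular matrix.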

SMILES	AC50	outcome
CCC[CH2][Sn]([Cl])([CH2]CCC)[CH2]CCC	0.455 µM (active)	
OCCOCCO		inactive
CC(C)(C)C(O)(CCc1ccc(Cl)cc1)Cn1cncn1 (configuration not stated)		inactive
[O-][Cl+]O		inactive
CCCCOC(=O)c1ccccc1C(=O)OCc1ccccc1		inactive
CNC(=O)Oc1cccc2c1OC(C)(C)C2		inactive
CC(C)COC(=O)c1ccccc1C(=O)OCC(C)C		inactive
O=P(OCCCl)(OCCCl)OCCCl		inactive
COP(=S)(OC)SCN1C(=O)c2ccccc2C1=O		inactive

Assay: IUF_NPC2-5_cell_number_120hr: Cell Number Assessment at 120 hours in the Leibniz Research Institute for Environmental Medicine (IUF) Neural Progenitor Cell Migration and Differentiation Assay (NPC2-5) (AID 2284308; active means hit-call score of the fitted dose curve at least 0.9, where 1 is the maximum; inactive means score below 0.9;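 further: count of Hoechst-stained nuclei in migration zone around plated human neural progenitor spheres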)
Conditions: not given
In short: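 Cell number is taken as all Hoechst-positive nuclei detected in the area into which cells migrate out of the sphere, scored at 120 h and referenced to DMSO solvent control, which was kept at no more than 0.1%.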

SMILES	AC50	outcome
CCC[CH2][Sn]([Cl])([CH2]CCC)[CH2]CCC	0.31 µM (active)	
OCCOCCO		inactive
CC(C)(C)C(O)(CCc1ccc(Cl)cc1)Cn1cncn1 (configuration not stated)		inactive
[O-][Cl+]O		inactive
CCCCOC(=O)c1ccccc1C(=O)OCc1ccccc1		inactive
CNC(=O)Oc1cccc2c1OC(C)(C)C2		inactive
COC(=O)Nc1nc2ccccc2[nH]1	7.82 µM (active)	
CC(C)COC(=O)c1ccccc1C(=O)OCC(C)C		inactive
O=P(OCCCl)(OCCCl)OCCCl		inactive
COP(=S)(OC)SCN1C(=O)c2ccccc2C1=O		inactive

Assay: VALA_TUBHUV_Agonist_CellCount: Viability Assessment in the VALA Sciences human Umbilical Vein Endothelial Tubule Formation (TUBHUV) Agonism Assay (AID 2284309)
Conditions: not given
In short: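 HUVEC co-cultured 1:3 with HDF for 3 days in 10 ng/ml VEGF, then compounds added in VEGF medium for a further 3 days (72 h). Nuclear-stain/CD31 imaging cell count. Positive-direction fit versus 0.1% DMSO vehicle.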

SMILES	outcome
CO[C@@H]1[C@H](OC(=O)NC(=O)CCl)CC[C@]2(CO2)[C@H]1[C@@]1(C)O[C@@H]1CC=C(C)C	inactive
Clc1ccc(Cl)c(Cl)c1	inactive
Oc1ccc2ccc3cccc4ccc1c2c34	inactive
O=P(OCCCl)(OCCCl)OCCCl	inactive

Assay: VALA_TUBHUV_Antagonist_CellCount: Viability Assessment in the VALA Sciences human Umbilical Vein Endothelial Tubule Formation (TUBHUV) Antagonism Assay (AID 2284310)
Conditions: not given
In short: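 HUVEC co-cultured with HDF (1:3) 3 days in 10 ng/ml VEGF, then 3 days with compounds in VEGF medium. Fixed, nuclear stain and CD31 immunofluorescence, imaged; cell counts fitted versus 0.1% DMSO, loss of signal read as lower viability.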

SMILES	outcome	AC50
CO[C@@H]1[C@H](OC(=O)NC(=O)CCl)CC[C@]2(CO2)[C@H]1[C@@]1(C)O[C@@H]1CC=C(C)C	inactive	
Oc1ccc2ccc3cccc4ccc1c2c34	inactive	
O=P(OCCCl)(OCCCl)OCCCl		88.3 µM (active)

Assay: VALA_TUBIPS_Antagonist_TubuleLength: VALA Sciences human iPS-derived Endothelial Tubule Formation (TUBIPS) Antagonist Assay (AID 2284313)
Conditions: not given
In short: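 Cells grown 3 days with 10 ng/ml VEGF, then exposed to compounds in VEGF medium for another 3 days. After fixation, nuclear stain and CD31 immunofluorescence imaging gave mean total tubule length against 0.1% DMSO; suramin (100 uM) inhibition control.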

SMILES	outcome
CO[C@@H]1[C@H](OC(=O)NC(=O)CCl)CC[C@]2(CO2)[C@H]1[C@@]1(C)O[C@@H]1CC=C(C)C	inactive
Oc1ccc2ccc3cccc4ccc1c2c34	inactive
O=P(OCCCl)(OCCCl)OCCCl	inactive

Assay: CCTE_Mundy_HCI_iCellGluta_NOG_NeuriteLength: CCTE's Neurite Outgrowth Assay in iCellGluta cells for Neurite Length, Mundy Lab (AID 2284318)
Conditions: not given
Method: CCTE_Mundy_HCI_iCellGluta_NOG is a multiplexed, cell-based-readout assay that uses iCell GlutaNeurons from FUJIFILM Cellular Dynamics, Inc. (FCDI), human glutamatergic enriched neurons derived from induced pluripotent stem (iPS) cells, with measurements taken at 50.33 hours after chemical dosing in a microplate: 96-well plate.CCTE_Mundy_HCI_iCellGluta_NOG_NeuriteLength is one of four components of the CCTE_Mundy_HCI_iCellGluta_NOG assay. It measures neurite outgrowth related to neurite length using High Content Imaging of fluorescently labelled markers.Data from the assay component CCTE_Mundy_HCI_iCellGluta_NOG_NeuriteLength was analyzed at the endpoint CCTE_Mundy_HCI_iCellGluta_NOG_NeuriteLength in the positive analysis fitting direction relative to DMSO as the negative control and baseline of activity. Using a type of morphology reporter, loss-of-signal activity can be used to understand developmental effects.
Exposure starts 2 hours post-plating by adding 10 ul of the working solution to 90 ul of media in the wells for a 1/10 dilution. Forty-eight hours after chemical treatment cells are fixed by direct addition of 100 ul of warm (37C) Dulbecco's phosphate buffered saline (DPBS) fixative solution containing 8% paraformaldehyde, 8% sucrose, and 0.1% of 3 mg/ml Hoechst 33342 into each well. Primary antibodies are prepared by dilution in Immunocytochemical Staining Buffer (ISB), 10X Dulbecco's PBS, 0.1% Saponin, 5% Bovine Serum Albumin, 0.5% NaN3 (Sodium Azide) and betaIII-tubulin (rabbit anti-betaIII-tubulin, 1:800) followed by Alexa Fluor-488 secondary (1:500) to label neuronal cell bodies and neurites. A Cellomics ArrayScan VTi HCS Reader is used for automated image acquisition and analysis of neurite outgrowth.

SMILES	AC50	outcome
CCC[CH2][Sn]([Cl])([CH2]CCC)[CH2]CCC	0.163 µM (active)	
[O-][Cl+]O	24 µM (active)	
CCCCOC(=O)c1ccccc1C(=O)OCc1ccccc1		inactive
CNC(=O)Oc1cccc2c1OC(C)(C)C2	49.6 µM (active)	
COC(=O)Nc1nc2ccccc2[nH]1		inactive
CN(C)[C@@H]1C(=O)C(C(N)=O)=C(O)[C@@]2(O)C(=O)C3=C(O)c4c(O)cccc4[C@@](C)(O)[C@H]3C[C@@H]12	23.3 µM (active)	
CC(C)COC(=O)c1ccccc1C(=O)OCC(C)C		inactive
COP(=S)(OC)SCN1C(=O)c2ccccc2C1=O	92.2 µM (active)	

Assay: CCTE_Deisenroth_5AR_NBTE_acceptor: CCTE's 5alpha-reductase NanoBRET Target Engagement Assay - Autofluorescence Screen, Deisenroth Lab (AID 2284321; active means hit-call score of the fitted dose curve at least 0.9, where 1 is the maximum; inactive means score below 0.9;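 further: compound fluorescence in the acceptor channel under 460 nm excitation flags autofluorescence artifacts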)
Conditions: actives raise or lower the signal
In short: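 Chemicals diluted to a nominal 100 uM in DMSO were scanned at 460 nm excitation. Samples were read in three independent runs (n=3). Gain or loss of acceptor signal was fitted relative to DMSO.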

SMILES	outcome	AC50
C[C@]12C=CC3=C4CCC(=O)C=C4CC[C@H]3[C@@H]1CC[C@@H]2O	inactive	
CCC[CH2][Sn]([Cl])([CH2]CCC)[CH2]CCC		4.25 µM (active)
CC(C)(O)c1cnn2c(-c3ccc(F)c(-c4c(F)cccc4C#N)c3)cnc2n1	inactive	
Cc1ccc(N)c(N)c1		50 µM (active)
COc1cc(C=O)cc2c1[C@H](COC(N)=O)[C@]1(OC(C)=O)ON2C[C@H]2[C@@H]1N2C(C)=O	inactive	
Cc1cc(N=Nc2ccccc2C)ccc1N		38.4 µM (active)
Nc1ccc(N=Nc2ccccc2)cc1	inactive	
[Cl-].[Cl-].[Hg+2]		73.3 µM (active)
CCCCCCCCn1sccc1=O		73.2 µM (active)
c1ccc2c(c1)-c1cccc3cccc-2c13	inactive	
